CHX counter: Cycloheximide Counterscreen for Small Molecule Inhibitors of Shiga Toxin | cell reporter, cycloheximide protein synthesis inhibition counterscreen | max response, % | 300,000 tested, 12% active | AID 2314, 2010; in the data active = max response mostly above about 13%, no sharp cut-off; inactive = mostly below about 14%; also: read at 38.3 µM for the half of the compounds with a filed dose; 0% is about no effect
Shiga inhibitor: A qHTS for Small Molecule Inhibitors of Shiga Toxin; Vero cells, Shiga toxin protein synthesis inhibition reporter; 290,000 tested, 9.2% active; inhibition, % at 38.7 µM; AID 2315, 2010; in the data active = inhibition mostly above about 28%, no sharp cut-off; inactive = mostly below about 43%; also: 0% is about no effect
AMA1 RON2 block: qHTS for Inhibitors of AMA1-RON; Towards Development of Antimalarial Drug Lead: Primary Screen; Plasmodium falciparum AMA1 (3D7) - RON2 peptide interaction; AlphaScreen AMA1-biotinylated RON2 peptide binding; Potency, µM (doses to about 58.2 µM), for the others: at the top dose activity change, negative = inhibition, hits mostly inhibitors; 360,000 tested, 0.2% active; AID 720542, 2013;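 also: potency is read from the fitted curve at half-maximal effect; 0% = vehicle wells and -100% = peptide control; nearly all actives have a fitted effect of over 45% in size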
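AMA1 (3D7) with his tag at 25 nM final met compounds first, then biotinylated RON2 peptide at 25 nM; detection used donor plus acceptor beads, 10 µg/mL apiece, read by AlphaScreen after 30 min at room temperature.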
Pf growth 96h: Primary qHTS for delayed death inhibitors of the malarial parasite plastid, 96 hour incubation; 320,000 tested, 6.9% active; P. falciparum luciferase reporter growth, 96 h; Potency, µM (highest dose often 28.7 µM), inactives show top-dose activity change, negative = inhibition, usual class: inhibitors; also: potency is read from the fitted curve at half-maximal effect; % is scaled to controls: 0 for no effect and ±100 for the full control effect
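Plates of compound plus infected erythrocytes (2% hematocrit, 0.05% parasitemia final) incubate 96 hours, 37 C, 5% CO2. Detection reagent added; reduced luminescence from the parasites' luciferase reporter flags inhibition.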
HCV inh: qHTS Assay for Inhibitors of Hepatitis C Virus (HCV). Huh7.5.1 HCVcc-Cre infection, luciferase reporter, 44 h. Potency, µM (top dose mostly 41.8 µM), without a hit: top-dose activity change, negative = inhibition, actives largely listed as inhibitors. 340,000 tested, 3.4% active; also: potency is read from the fitted curve at half-maximal effect; % is scaled to controls: 0 for no effect and ±100 for the full control effect
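HCVcc-Cre virus at an moi near 0.5 was added right after compound to cells cultured 4 h from seeding (1,000 cells/well). Luciferase activity was determined 44 h later, 15 min after substrate addition at RT.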
Pf growth 48h: Primary qHTS for delayed death inhibitors of the malarial parasite plastid, 48 hour incubation; 310,000 tested, 5.9% active; AID 504832, 2011; P. falciparum luciferase growth in erythrocytes, 48 h; Potency, µM (highest dose often 28.7 µM), for inactives: top-dose activity change, negative = inhibition, actives largely listed as inhibitors; also: potency is read from the fitted curve at half-maximal effect; % is scaled to controls: 0 for no effect and ±100 for the full control effect
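Read-out is firefly luciferase luminescence from an integrated reporter in P. falciparum, so falling signal marks reduced parasite growth. Infected erythrocytes were at 2% hematocrit and 0.1% parasitemia (final) in Albumax-supplemented RPMI 1640.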
Numbers without * were called inactive; [ ] = dose if it differs, or a comment. The list is not random: actives were taken first. Their share in the collection is about 21%. Unless noted, calls follow the shape of the dose curve; as a rule, active = well fitted curve in the direction sought with a large enough effect; inconclusive = small, poorly fitted or top-dose-only effect, or another doubt; inactive = no such curve, though single readings can be large; an effect the other way counts as inactive or inconclusive.

Results for O=C(COC(=O)CCNS(=O)(=O)c1ccccc1)NC(=O)c1ccccc1 ?
AMA1 RON2 block: 21%; Pf growth 96h: -1%; HCV inh: 16%; Pf growth 48h: 17%

What do the screens show for `Cc1[nH]n(-c2ccccc2)c(=O)c1C=NCCc1ccccc1`?
CHX counter: 21*; Shiga inhibitor: 66*; AMA1 RON2 block: 6%; Pf growth 96h: 38%[5.75 µM]; HCV inh: -9%; Pf growth 48h: 14%

How did COc1ccc(NC(=O)CCOc2ccccc2)c(OC)c1 do in these assays?
CHX counter: 20*; Shiga inhibitor: 32; AMA1 RON2 block: -6%; Pf growth 96h: inconclusive; HCV inh: -3%; Pf growth 48h: 58%

Results for COc1ccccc1CCc1nnc(CCC(=O)NCC[C@@H]2C[C@@H]3C=C[C@H]2C3)o1 ?
CHX counter: 13*; Shiga inhibitor: 24; AMA1 RON2 block: inconclusive; Pf growth 96h: 2%; HCV inh: 1%; Pf growth 48h: 3%

Results for COc1cccc(C(C(=O)Nc2ccc(F)cc2)N(C(=O)Cn2nnc3ccccc32)C2CC2)c1 (configuration not stated) ?
CHX counter: -1; Shiga inhibitor: -14; AMA1 RON2 block: -6%; Pf growth 96h: 10µM*; HCV inh: -1%; Pf growth 48h: inconclusive

Results for CCOc1ccc2nc(NC(=O)CSc3nnnn3C3CCCCC3)sc2c1 ?
CHX counter: 30*; Shiga inhibitor: 50*; AMA1 RON2 block: -21%; Pf growth 96h: 4.1µM*; HCV inh: -2%; Pf growth 48h: 39%

Results for COc1ccc(C(=O)C2CCCN(Cc3cccc4c3OCO4)C2)cc1OC (configuration not stated) ?
CHX counter: -2; Shiga inhibitor: -4; AMA1 RON2 block: -7%; Pf growth 96h: inconclusive; HCV inh: -7%; Pf growth 48h: -5%

What do the screens show for `CC(C)Cc1nnc(NC(=O)C2CCCN(C(=O)c3ccc(Cl)cc3)C2)s1` (configuration not stated)?
AMA1 RON2 block: -10%

What do the screens show for `COc1ccc(C2CC(c3ccc(Br)cc3)=NN2C(=O)c2cccnc2)cc1` (configuration not stated)?
CHX counter: -6; Shiga inhibitor: -16; AMA1 RON2 block: -7%; Pf growth 96h: inconclusive; HCV inh: inconclusive; Pf growth 48h: -87%

What do the screens show for `CCCCOCCCNC(=O)C[C@@H]1C[C@@]2(C(=O)OCC)CCCC=C2N(Cc2ccco2)C1=O`?
AMA1 RON2 block: 43%

How did O=C(Nc1cccc([N+](=O)[O-])c1)c1ccc([N+](=O)[O-])o1 do in these assays?
AMA1 RON2 block: -5%

How did O=C(CN1C(=O)C2CC=CCC2C1=O)Nc1ccccc1N1CCCC1 (configuration not stated) do in these assays?
AMA1 RON2 block: -8%; Pf growth 96h: 6%; HCV inh: 11%[8.37 µM]; Pf growth 48h: 1%

What do the screens show for `COc1ccc(N(C(=O)c2cnccn2)C(C(=O)NCc2ccccc2)c2ccc(O)cc2)cc1` (configuration not stated)?
CHX counter: 28*; Shiga inhibitor: 75*; AMA1 RON2 block: -2%; Pf growth 96h: 19%; HCV inh: 12%; Pf growth 48h: 53%

What do the screens show for `CCOC(=O)C1=CN(Cc2cccc(F)c2)S(=O)(=O)N(CC)C1c1ccccc1` (configuration not stated)?
AMA1 RON2 block: 7%; HCV inh: 0.56µM*

What do the screens show for `C/C(=C\c1ccccc1F)C(=O)c1c(C)cc(C)[nH]c1=O`?
CHX counter: -2; Shiga inhibitor: -5; AMA1 RON2 block: -7%; Pf growth 96h: inconclusive; HCV inh: 20%; Pf growth 48h: -7%

What do the screens show for `CCc1ccc(C(O)c2ncc(-c3cccc4ccccc34)[nH]2)cc1` (configuration not stated)?
AMA1 RON2 block: -2%

Results for Cc1ccc2c(CN3CCC(C(N)=O)CC3)cc(=O)oc2c1C ?
CHX counter: -1; Shiga inhibitor: -3; AMA1 RON2 block: 8%; Pf growth 96h: -10%; HCV inh: 2%; Pf growth 48h: 9%

Results for COc1ccc(OC)c(NC(=O)c2ccc(-c3cccs3)cc2)c1 ?
CHX counter: 15; Shiga inhibitor: 24; AMA1 RON2 block: 28µM*; Pf growth 96h: 12%; HCV inh: inconclusive; Pf growth 48h: 18%

Results for O=C(CSc1ccccc1C(=O)O)c1ccc(Cl)cc1 ?
CHX counter: 30*; Shiga inhibitor: 65*; AMA1 RON2 block: 5%; Pf growth 96h: 34%; HCV inh: 1%; Pf growth 48h: 64%

What do the screens show for `Cc1cc(Br)c2nc3c(c(C(=O)O)c2c1)CCCCC3`?
CHX counter: 0; Shiga inhibitor: -5; AMA1 RON2 block: -21%; Pf growth 96h: 8.3µM*; HCV inh: 13%; Pf growth 48h: -3%

Results for O=C(NCc1ccc(Cl)cc1)C1CCN(S(=O)(=O)c2ccc(F)cc2)CC1 ?
CHX counter: -4; Shiga inhibitor: -5; AMA1 RON2 block: 0%; Pf growth 96h: 23%; HCV inh: -17%; Pf growth 48h: -4%

Results for O=C(OCC(=O)N1CCCC1)c1ccc(OC(F)(F)F)cc1 ?
CHX counter: 22*; Shiga inhibitor: 70; AMA1 RON2 block: -1%; Pf growth 96h: 56%; HCV inh: 14%; Pf growth 48h: 41%

How did NS(=O)(=O)c1ccc(NC(=O)/C=C/c2ccc(S(=O)(=O)NCc3ccco3)cc2)cc1 do in these assays?
CHX counter: 6; Shiga inhibitor: -12; AMA1 RON2 block: 6%; Pf growth 96h: inconclusive; HCV inh: inconclusive; Pf growth 48h: 0%

Screening data as filed in PubChem BioAssay.
